From PMC7862700, “An all-to-all approach to the identification of sequence-specific readers for epigenetic DNA modifications on cytosine” come the findings set out here.

Holding throughout (assay): DAPPL (digital affinity profiling via proximity ligation, sequencing); 10 mM Tris-HCl pH 7.5, 50 mM NaCl, 1 mM DTT, 4% glycerol, room temperature, 30 min; GST-TFs on glutathione beads, 16-mer random dsDNA library, 0.1% formaldehyde crosslink after washing; high values mean tight binding
Details in all cases: protein: recombinant; tags: N-terminal GST; dsDNA, one strand shown

The target in one assay is T1, ERG (Homo sapiens, UniProt P11308 1-479).
T1 sequence: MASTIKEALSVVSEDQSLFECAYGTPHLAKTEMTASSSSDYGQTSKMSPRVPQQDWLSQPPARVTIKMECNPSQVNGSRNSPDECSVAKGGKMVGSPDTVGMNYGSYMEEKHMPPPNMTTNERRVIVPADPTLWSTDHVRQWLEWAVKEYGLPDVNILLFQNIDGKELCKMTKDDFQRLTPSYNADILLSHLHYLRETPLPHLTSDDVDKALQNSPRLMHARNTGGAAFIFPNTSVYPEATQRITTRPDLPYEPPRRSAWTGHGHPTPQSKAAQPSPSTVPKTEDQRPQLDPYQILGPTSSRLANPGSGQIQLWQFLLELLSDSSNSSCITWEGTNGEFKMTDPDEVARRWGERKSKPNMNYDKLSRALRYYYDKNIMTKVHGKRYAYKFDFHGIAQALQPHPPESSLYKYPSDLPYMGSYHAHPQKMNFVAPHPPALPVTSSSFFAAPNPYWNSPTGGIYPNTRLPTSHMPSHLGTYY
The method, boiled down:
(§1)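 Sequencing on an Illumina NextSeq500 followed washing, crosslinking with 0.1% formaldehyde, proximity ligation (BsaI/T4 ligase, 1 h, 37 °C) and PCR amplification of pools that had been incubated for 30 min at room temperature with 200 nmole of a random double-stranded 16-mer DNA library in Tris/NaCl/DTT/glycerol buffer. Each pool held DNA-barcoded human transcription factors, expressed in yeast as GST fusions and captured on glutathione beads, plus a tag-only sample. Binding signal is a hexamer's read frequency for a factor divided by its frequency in the tag-only sample.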

The target of the next assay is T2, EHF (Homo sapiens, UniProt Q9NZC4 1-300).
T2 sequence: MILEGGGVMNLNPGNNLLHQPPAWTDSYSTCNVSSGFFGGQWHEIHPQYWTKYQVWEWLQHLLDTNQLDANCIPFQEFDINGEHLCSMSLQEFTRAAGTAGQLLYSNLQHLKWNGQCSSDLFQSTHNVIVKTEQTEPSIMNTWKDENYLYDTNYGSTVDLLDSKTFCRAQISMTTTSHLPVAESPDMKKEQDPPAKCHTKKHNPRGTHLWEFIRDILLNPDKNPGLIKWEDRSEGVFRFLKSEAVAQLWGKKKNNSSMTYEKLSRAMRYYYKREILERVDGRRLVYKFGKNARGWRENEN
The method, boiled down: as §1

The target of the next assay is SPIB (Homo sapiens, UniProt Q01892 1-262). The method, boiled down: as §1
For a further assay, the target named is ETV5 (Homo sapiens, UniProt P41161 1-510). The method, boiled down: as §1
For another assay, the target named is ETV1 (Homo sapiens, UniProt P50549 1-477). In outline:
as §1

The next assay deals with T3, SPDEF (Homo sapiens, UniProt O95238 1-335).
T3 sequence: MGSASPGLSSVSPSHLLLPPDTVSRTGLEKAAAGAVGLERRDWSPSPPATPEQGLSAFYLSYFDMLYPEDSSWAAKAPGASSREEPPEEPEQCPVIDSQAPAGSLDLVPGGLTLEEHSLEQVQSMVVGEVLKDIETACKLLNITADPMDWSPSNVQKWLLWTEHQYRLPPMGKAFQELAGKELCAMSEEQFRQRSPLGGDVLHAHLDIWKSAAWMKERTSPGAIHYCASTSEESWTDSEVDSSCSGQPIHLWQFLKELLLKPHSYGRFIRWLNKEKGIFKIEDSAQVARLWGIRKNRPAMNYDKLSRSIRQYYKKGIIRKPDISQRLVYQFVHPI
In outline:
as §1

A further assay deals with T4, ETV3 (Homo sapiens, UniProt P41162-2 1-143).
T4 sequence: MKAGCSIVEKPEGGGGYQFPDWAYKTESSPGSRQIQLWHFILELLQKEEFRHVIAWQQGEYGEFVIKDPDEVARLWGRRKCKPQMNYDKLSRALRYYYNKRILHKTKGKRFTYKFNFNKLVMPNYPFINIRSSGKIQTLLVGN
The method, boiled down:
as §1

For another assay, the target named is T5, ELK1 (Homo sapiens, UniProt P19419 1-428).
T5 sequence: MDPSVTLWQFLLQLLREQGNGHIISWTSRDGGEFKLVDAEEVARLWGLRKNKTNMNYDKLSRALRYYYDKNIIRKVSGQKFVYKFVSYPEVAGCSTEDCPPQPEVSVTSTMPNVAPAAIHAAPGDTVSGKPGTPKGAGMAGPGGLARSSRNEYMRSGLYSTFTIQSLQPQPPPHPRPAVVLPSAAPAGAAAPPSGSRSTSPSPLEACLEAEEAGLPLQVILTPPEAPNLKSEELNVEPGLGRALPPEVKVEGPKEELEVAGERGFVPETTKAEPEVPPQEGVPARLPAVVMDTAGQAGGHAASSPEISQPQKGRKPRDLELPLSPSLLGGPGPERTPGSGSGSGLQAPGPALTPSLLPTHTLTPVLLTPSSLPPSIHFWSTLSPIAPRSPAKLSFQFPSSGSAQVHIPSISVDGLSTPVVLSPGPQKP
The method, boiled down: as §1

Another assay has as its target T6, GABPA (Homo sapiens, UniProt Q06546 1-454).
T6 sequence: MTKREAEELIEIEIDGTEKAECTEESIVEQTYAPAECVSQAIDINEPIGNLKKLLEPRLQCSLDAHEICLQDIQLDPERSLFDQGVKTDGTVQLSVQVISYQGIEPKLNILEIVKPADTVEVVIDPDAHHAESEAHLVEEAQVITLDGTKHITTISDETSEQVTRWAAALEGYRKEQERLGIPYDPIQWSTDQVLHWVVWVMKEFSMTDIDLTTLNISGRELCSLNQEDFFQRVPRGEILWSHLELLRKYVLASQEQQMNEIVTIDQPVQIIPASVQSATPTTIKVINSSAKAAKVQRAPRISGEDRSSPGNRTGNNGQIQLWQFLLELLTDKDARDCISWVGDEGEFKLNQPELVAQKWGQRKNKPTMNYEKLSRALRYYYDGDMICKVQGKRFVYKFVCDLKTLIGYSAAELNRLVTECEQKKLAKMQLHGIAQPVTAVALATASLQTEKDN
In outline: as §1

For the next assay, the target named is T7, ELK3 (Homo sapiens, UniProt P41970 1-407).
T7 sequence: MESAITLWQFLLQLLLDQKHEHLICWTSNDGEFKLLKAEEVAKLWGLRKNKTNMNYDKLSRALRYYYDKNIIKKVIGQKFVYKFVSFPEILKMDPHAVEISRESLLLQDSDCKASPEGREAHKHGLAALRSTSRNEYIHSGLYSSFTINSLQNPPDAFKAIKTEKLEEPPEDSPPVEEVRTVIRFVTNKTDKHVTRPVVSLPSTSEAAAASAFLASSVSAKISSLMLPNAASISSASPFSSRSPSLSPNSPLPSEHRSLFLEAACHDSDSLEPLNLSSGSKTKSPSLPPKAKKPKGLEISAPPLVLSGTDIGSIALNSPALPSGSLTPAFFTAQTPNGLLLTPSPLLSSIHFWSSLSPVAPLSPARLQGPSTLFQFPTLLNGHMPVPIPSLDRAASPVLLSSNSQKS
In outline:
as §1

In a further assay the target is T8, SPIC (Homo sapiens, UniProt Q8N5J4 1-248).
T8 sequence: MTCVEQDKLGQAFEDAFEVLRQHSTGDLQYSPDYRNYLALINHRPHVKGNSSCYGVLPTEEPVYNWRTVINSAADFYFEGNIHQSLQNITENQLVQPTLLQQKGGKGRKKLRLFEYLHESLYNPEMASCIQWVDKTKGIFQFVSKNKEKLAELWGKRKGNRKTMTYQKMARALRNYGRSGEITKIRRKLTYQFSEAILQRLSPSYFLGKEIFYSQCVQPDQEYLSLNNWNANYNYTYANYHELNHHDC
In outline:
as §1

The target of a further assay is T9, ELF3 (Homo sapiens, UniProt P78545 1-371).
T9 sequence: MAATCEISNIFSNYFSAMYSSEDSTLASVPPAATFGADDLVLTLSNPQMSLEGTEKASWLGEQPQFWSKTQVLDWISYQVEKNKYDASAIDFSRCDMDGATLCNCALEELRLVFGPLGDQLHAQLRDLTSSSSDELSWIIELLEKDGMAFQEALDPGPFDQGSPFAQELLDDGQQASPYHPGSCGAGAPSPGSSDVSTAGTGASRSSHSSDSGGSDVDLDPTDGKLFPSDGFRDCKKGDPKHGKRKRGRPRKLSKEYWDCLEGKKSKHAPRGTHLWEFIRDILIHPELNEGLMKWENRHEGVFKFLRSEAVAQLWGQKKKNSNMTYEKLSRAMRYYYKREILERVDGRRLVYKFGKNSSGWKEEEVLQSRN
The method, boiled down:
as §1

The next assay addresses T10, ERF (Homo sapiens, UniProt P50548 1-548).
T10 sequence: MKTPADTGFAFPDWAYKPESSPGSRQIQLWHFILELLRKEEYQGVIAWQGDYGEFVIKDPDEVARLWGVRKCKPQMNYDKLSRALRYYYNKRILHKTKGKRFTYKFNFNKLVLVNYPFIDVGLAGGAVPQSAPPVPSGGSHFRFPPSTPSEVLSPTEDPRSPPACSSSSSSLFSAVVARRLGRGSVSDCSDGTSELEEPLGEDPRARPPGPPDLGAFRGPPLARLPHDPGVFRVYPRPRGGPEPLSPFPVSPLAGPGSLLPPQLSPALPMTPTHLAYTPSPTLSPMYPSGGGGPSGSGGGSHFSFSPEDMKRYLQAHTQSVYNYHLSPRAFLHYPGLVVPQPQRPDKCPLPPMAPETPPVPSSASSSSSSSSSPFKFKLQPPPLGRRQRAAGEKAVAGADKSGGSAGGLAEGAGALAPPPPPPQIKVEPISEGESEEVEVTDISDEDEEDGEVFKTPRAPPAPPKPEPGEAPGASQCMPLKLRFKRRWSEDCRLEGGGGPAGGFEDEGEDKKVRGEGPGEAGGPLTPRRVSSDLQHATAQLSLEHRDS
In outline: as §1

Another assay deals with T11, ETS2 (Homo sapiens, UniProt P15036 1-469).
T11 sequence: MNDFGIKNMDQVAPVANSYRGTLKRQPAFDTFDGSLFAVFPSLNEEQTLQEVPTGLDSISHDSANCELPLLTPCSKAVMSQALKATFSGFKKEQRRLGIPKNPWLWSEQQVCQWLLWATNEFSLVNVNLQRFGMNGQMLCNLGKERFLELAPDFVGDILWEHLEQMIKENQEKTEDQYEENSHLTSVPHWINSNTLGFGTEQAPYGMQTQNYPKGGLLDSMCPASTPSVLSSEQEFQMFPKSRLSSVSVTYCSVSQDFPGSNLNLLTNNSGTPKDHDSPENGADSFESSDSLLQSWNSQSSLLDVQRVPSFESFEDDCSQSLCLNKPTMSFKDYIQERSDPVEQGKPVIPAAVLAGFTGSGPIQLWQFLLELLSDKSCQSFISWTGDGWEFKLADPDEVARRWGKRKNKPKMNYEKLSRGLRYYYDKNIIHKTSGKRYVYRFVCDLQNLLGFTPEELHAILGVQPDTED
In outline: as §1

ETV5, sequence (P41161 whole entry): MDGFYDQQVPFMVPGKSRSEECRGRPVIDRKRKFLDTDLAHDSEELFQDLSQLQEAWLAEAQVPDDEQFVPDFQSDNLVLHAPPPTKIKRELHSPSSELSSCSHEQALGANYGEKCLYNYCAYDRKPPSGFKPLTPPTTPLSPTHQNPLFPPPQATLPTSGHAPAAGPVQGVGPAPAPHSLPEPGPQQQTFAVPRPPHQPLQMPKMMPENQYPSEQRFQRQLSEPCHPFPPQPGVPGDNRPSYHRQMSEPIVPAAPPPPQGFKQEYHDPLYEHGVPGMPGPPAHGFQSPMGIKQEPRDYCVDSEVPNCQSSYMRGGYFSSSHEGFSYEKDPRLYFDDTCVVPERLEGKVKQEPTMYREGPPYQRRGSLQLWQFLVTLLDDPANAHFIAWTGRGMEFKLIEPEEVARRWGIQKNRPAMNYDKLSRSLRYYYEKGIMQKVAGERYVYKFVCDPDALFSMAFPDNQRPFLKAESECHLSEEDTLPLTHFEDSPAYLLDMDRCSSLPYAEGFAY
SPIB, sequence (Q01892 whole entry): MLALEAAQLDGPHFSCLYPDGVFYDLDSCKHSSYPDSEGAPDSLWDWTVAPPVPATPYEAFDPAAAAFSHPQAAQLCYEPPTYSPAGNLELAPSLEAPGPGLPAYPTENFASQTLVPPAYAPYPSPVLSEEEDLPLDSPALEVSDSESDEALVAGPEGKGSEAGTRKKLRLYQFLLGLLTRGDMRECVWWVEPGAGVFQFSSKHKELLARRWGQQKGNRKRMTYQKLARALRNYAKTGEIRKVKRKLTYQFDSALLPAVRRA
ETV1, sequence (P50549 whole entry): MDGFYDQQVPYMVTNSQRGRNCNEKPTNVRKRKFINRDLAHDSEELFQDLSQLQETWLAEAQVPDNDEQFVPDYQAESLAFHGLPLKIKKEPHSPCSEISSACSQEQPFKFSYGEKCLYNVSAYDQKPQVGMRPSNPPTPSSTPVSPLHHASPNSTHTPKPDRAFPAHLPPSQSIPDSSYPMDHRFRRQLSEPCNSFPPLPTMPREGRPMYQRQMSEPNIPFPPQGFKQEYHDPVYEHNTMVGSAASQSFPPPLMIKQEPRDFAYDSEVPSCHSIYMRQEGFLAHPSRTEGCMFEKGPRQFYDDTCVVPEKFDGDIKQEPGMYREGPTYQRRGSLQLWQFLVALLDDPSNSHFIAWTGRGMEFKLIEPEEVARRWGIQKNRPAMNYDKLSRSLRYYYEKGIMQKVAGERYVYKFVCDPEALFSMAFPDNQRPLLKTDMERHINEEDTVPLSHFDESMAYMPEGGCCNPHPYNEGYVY

In the case of GGATAC, the binding signal with ERG was 1.09 fold enrichment (6-mer frequency, TF over GST control); with EHF, 1.01 fold enrichment (6-mer frequency, TF over GST control); in the assay with SPIB, 1 fold enrichment (6-mer frequency, TF over GST control); in the assay with ETV5, 1.01 fold enrichment (6-mer frequency, TF over GST control); with ETV1 it was 1.06 fold enrichment (6-mer frequency, TF over GST control); with SPDEF, 1.43 fold enrichment (6-mer frequency, TF over GST control). Also, in the assay with ETV3, the binding signal was 1 fold enrichment (6-mer frequency, TF over GST control).

As to TATGAG, the binding signal with ELK1 was 1.02 fold enrichment (6-mer frequency, TF over GST control); with GABPA, 1.03 fold enrichment (6-mer frequency, TF over GST control); in the assay with EHF, 1.04 fold enrichment (6-mer frequency, TF over GST control); with ELK3 it was 1.02 fold enrichment (6-mer frequency, TF over GST control); with ETV5 it was 1.02 fold enrichment (6-mer frequency, TF over GST control); with SPIC, 1.16 fold enrichment (6-mer frequency, TF over GST control). For the same sequence, the binding signal with ELF3 was 1.08 fold enrichment (6-mer frequency, TF over GST control); with ERF, 1.1 fold enrichment (6-mer frequency, TF over GST control); with ETS2 it was 1 fold enrichment (6-mer frequency, TF over GST control); with SPDEF, 1.01 fold enrichment (6-mer frequency, TF over GST control); with ETV3, 1.09 fold enrichment (6-mer frequency, TF over GST control).
